MEKK2mut PB1 HTS – MEK5 binding signal on mutant MEKK2 PB1, primary screen, biochemical, multiplex bead flow cytometry, Alexa488-MEK5 | Alexa488-MEK5 binding to MEKK2 mutant | percent response, % at 10 µM | hit rate 0.35% among 290,000 | AID 1530, 2009; in the data active = percent response above about 24%, passing the limit was not always enough
MEKK2wt PB1 HTS – modulators of MEK5 binding to wildtype MEKK2, primary screen, biochemical, multiplex bead flow cytometry, Alexa488-MEK5; Mitogen-activated protein kinase kinase kinase 2 (Homo sapiens), Q9Y2U5; Alexa488-MEK5 binding to MEKK2 WT; actives lie on both sides; binding response (% of control), % at 10 µM; hit rate 1.1% among 290,000; in the data active = binding response below about 67% or above about 130%
MEKK3 PB1 HTS – modulators of MEKK3-MEK5 PB1 binding, primary screen, biochemical, wildtype MEKK3, multiplex bead flow cytometry, Alexa488-MEK5 | Mitogen-activated protein kinase kinase kinase 3 (Homo sapiens), Q99759 | bead-based flow cytometry, Alexa488-MEK5 binding to MEKK3; actives lie on both sides; 0 = blocked by unlabeled MEK5, 100 = vehicle | binding response (% of control), % at 10 µM | hit rate 1.4% among 290,000;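 active = binding response more than 3 SD above or below the average of its plate-row segment, actives on both sides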;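 also: Alexa488 bead fluorescence after subtracting the streptavidin-only scavenger bead signal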
GRK2 inh – compounds blocking aptamer binding on GRK2 – biochemical, human GRK2, bead flow cytometry, HTS, primary screen; FAM-aptamer displacement from GRK2; inhibition of aptamer binding, % at 10 µM; hit rate 0.59% among 330,000;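 active = inhibition of aptamer binding above 40%, roughly 3 SD of noise, on plates passing a quality check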;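 also: median bead fluorescence of bound FAM aptamer so fluorescent compounds give negative values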
Beta2AR agonist – beta2AR agonists driving receptor internalization, primary screen, cell-based, FAP fluorogen, flow cytometry; Beta-2 adrenergic receptor (Homo sapiens), P07550; Am2.2-beta2AR cells; response, % (no concentration beside the values); hit rate 0.43% among 340,000; AID 504454, 2011;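 active = response above a set limit, near 3 SD of response in nonfluorescent compounds, cut at about 42% in these data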
Target sequence (P07550 whole entry, looked up): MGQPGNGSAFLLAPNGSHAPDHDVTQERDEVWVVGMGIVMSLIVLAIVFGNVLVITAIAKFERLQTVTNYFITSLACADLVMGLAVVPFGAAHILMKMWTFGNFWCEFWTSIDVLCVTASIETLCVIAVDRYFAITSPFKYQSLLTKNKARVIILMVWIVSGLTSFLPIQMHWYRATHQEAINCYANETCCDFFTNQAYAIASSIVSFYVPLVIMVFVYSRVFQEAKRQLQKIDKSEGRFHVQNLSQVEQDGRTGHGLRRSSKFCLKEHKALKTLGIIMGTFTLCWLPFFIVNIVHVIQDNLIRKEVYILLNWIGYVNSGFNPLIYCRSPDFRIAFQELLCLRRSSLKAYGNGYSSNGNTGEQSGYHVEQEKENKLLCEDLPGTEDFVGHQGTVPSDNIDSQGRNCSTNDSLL
MEKK2wt confirm – modulators of MEK5 binding to wildtype MEKK2, confirmation, biochemical, single concentration, multiplex bead flow cytometry. shares compounds with MEKK3 PB1 HTS. Alexa488-MEK5 binding to MEKK2 WT; actives lie on both sides. binding response (% of control), % at 10 µM. hit rate 2.4% among 5,900; in the data active = binding response below about 16% or above about 210%; inactive = in between
MEKK2mut-MEK5 – mutant MEKK2 PB1-MEK5 binding signal retest – biochemical, single concentration, multiplex bead flow cytometry, confirmation | shares compounds with MEKK3 PB1 HTS | hit rate 2% among 5,900 | percent response, % at 10 µM | Alexa488-MEK5 binding to MEKK2 mutant; in the data active = percent response mostly above about 71%, no sharp cut-off; inactive = mostly below about 38%;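 also: higher means compound restores mutant binding toward wildtype level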
MEKK3 confirm – MEKK3 wild-type PB1 binding to MEK5, inhibitors, confirmation, biochemical, bead multiplex flow cytometry, single concentration, wildtype; shares compounds with MEKK3 PB1 HTS; Alexa488-MEK5 binding to MEKK3; hits give low values; binding response (% of control), % at 10 µM; hit rate 1.8% among 5,900; AID 1894, 2009;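 active = binding response below 72% of control, or above a set upper limit, though filed actives all read lower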;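 also: 100% = DMSO only wells and 0% = binding blocked by excess unlabeled MEK5; lower values mean stronger disruption of MEK5 binding to MEKK3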
An asterisk follows results filed as active; . = not tested or not shown; [ ] = another dose, or the depositor's remark. Rows were chosen to be rich in hits. Some 2.9% of all compounds tested hit in one or more screens of this group.

SMILES	MEKK2mut PB1 HTS	MEKK2wt PB1 HTS	MEKK3 PB1 HTS	GRK2 inh	Beta2AR agonist	MEKK2wt confirm	MEKK2mut-MEK5	MEKK3 confirm
N#C/C(=C\c1ccccc1[N+](=O)[O-])C(=O)NC1CCCCC1	-17.0	47.0*[inhibitor]	40.0*[inhibitor]	0.0	6.0	97.0	-6.0	99.0
O=C(NCCc1c[nH]c2ccccc12)/C(=C\c1cccs1)NC(=O)c1ccccc1	-1.0	96.0	41.0*[inhibitor]	2.0	-5.5	101.0	1.0	105.0
Cn1c(=O)oc2cc(S(=O)(=O)NCc3cccnc3)ccc21	-4.0	88.0	91.0	0.0	-80.8	.	.	.
CCC(C)NC(=O)c1cc2cc3ccc(OC)cc3nc2s1 (configuration not stated)	5.0	120.0	126.0*	35.0	15.8	97.0	-4.0	98.0
COc1ccc2c(c1)/C(=N/N1C(=O)c3ccccc3C1=O)C(=O)N2	-2.0	94.0	97.0	4.0	.	.	.	.
COc1ccc(CCNC(=O)C(=O)NCC2OCCN2S(=O)(=O)c2ccc(OC)c(OC)c2)cc1OC (configuration not stated)	6.0	105.0	101.0	1.0	3.3	.	.	.
O=C1c2ccccc2-c2onc3ccc(NCCCn4ccnc4)c1c23	-21.0	28.0*[inhibitor]	33.0*[inhibitor]	0.0	.	42.0	-15.0	42.0*
COc1ccc(C(=O)N2CCC(c3ccccc3)CC2)c(OC)c1OC	2.0	123.0	134.0*	0.0	3.9	109.0	0.0	102.0
O=C(Cn1cccc1C(=O)c1ccccc1)NCCN1CCCCCC1	25.0*	171.0*	115.0	0.0	-6.4	157.0	30.0	104.0
COc1cccc2sc(=NC(=O)CS(=O)(=O)c3ccc(Cl)cc3)n(C)c12	.	.	.	3.0	8.4	.	.	.
CC(C(=O)Nc1ccccc1C#N)N1C(=O)NC2(CCCCCC2)C1=O (configuration not stated)	.	.	.	.	-0.2	.	.	.
Nc1cc(=O)[nH]c(SCC(=O)Nc2ccc(Oc3ccccc3)cc2)n1	1.0	94.0	96.0	0.0	-2.9	.	.	.
CC(C)Cn1c(N)c(C(=O)COC(=O)CCNS(=O)(=O)c2ccccc2)c(=O)n(C)c1=O	.	.	.	6.0	2.3	.	.	.
CCCCN(C)C(=O)c1cc2c(s1)-c1ccccc1S(=O)(=O)C2	-9.0	94.0	93.0	5.0	-8.3	.	.	.
COc1ccc(NC(=O)CN(C)C(=O)c2cc(CN3C(=O)c4ccccc4C3=O)ccc2OC)cc1	.	.	.	0.0	0.7	.	.	.
O=C(O)/C=C/C(=O)NNc1ncnc2ccccc12	5.0	101.0	104.0	0.0	-6.6	.	.	.
Cc1cccc2sc(N(CCCN(C)C)C(=O)c3nc4ccccc4s3)nc12	-3.0	83.0	67.0*[inhibitor]	0.0	3.1	158.0	42.0	100.0
Cc1nc2sc3c(NCc4ccco4)ncnc3c2c2c1COC(C)(C)C2	-5.0	93.0	96.0	0.0	-15.7	.	.	.
Cc1ccc(C)c(OCC(=O)Nc2ccc(S(=O)(=O)Nc3ccccn3)cc2)c1	-1.0	102.0	134.0*	0.0	1.1	108.0	4.0	105.0
S=c1[nH]nc(-c2ccc(Cl)cc2)n1-c1ccc2c(c1)OCCO2	1.0	109.0	197.0*	0.0	4.6	1.0*[inhibitor]	-29.0	2.0*
Cc1nn(C(=O)c2nn(C)cc2[N+](=O)[O-])c(C)c1Cl	0.0	99.0	106.0	0.0	-3.5	.	.	.
COc1cccc(N2C(=O)Nc3ccccc3C2(O)C(=O)NCc2ccc3c(c2)OCO3)c1 (configuration not stated)	10.0	127.0	123.0*	28.0	-2.5	105.0	1.0	102.0
CN(CC(=O)Nc1cccc(S(=O)(=O)NC2=NCCC2)c1)Cc1cccc(F)c1	.	.	.	3.0	-3.4	.	.	.
CC(=O)c1nnn(-c2nc(N)nc(N(c3ccccc3)c3ccccc3)n2)c1C	-3.0	104.0	107.0	2.0	-9.6	.	.	.
O=C(c1ccsc1)N1CCCC(N2CCOCC2)C1 (configuration not stated)	-6.0	100.0	94.0	12.0	-1.7	.	.	.
SMILES	MEKK2mut PB1 HTS	MEKK2wt PB1 HTS	MEKK3 PB1 HTS	GRK2 inh	Beta2AR agonist	MEKK2wt confirm	MEKK2mut-MEK5	MEKK3 confirm
O=C(COC(=O)CCC(NC(=O)OCc1ccccc1)C(=O)OCC(=O)Nc1ccccc1)Nc1ccccc1 (configuration not stated)	1.0	113.0	152.0*	4.0	-2.5	109.0	4.0	103.0
CC(NC(=O)/C(=C/c1ccc2c(c1)OCO2)NC(=O)c1cccc([N+](=O)[O-])c1)C(=O)O (configuration not stated)	-8.0	84.0	92.0	1.0	7.5	.	.	.
O=C(C1=C[C@H](c2ccc(C(F)(F)F)cc2)C[C@H](OCCCCO)O1)N1CCOCC1	-3.0	100.0	82.0*[inhibitor]	0.0	-5.3	99.0	-3.0	98.0
NC1=NC[C@H](Cc2ccc(O)cc2)N1CCc1cc(C(F)(F)F)cc(C(F)(F)F)c1	8.0	94.0	89.0	0.0	-3.2	.	.	.
Cn1c(/C=N/Nc2nc3ccccc3[nH]2)nc2ccccc21	1.0	104.0	108.0	0.0	-1.2	.	.	.
O=C(/C(=C(\[O-])c1ccccc1)[n+]1ccc2ccccc2c1)c1ccccc1	4.0	102.0	128.0*	0.0	2.2	102.0	1.0	104.0
CC(C)(C)c1ccc(S(=O)(=O)n2c(CN3CCOCC3)nc3ccccc32)cc1	6.0	120.0	125.0*	0.0	-1.7	101.0	0.0	102.0
COc1ccc(NS(=O)(=O)c2cc(C(=O)N3CCC3)ccc2C)cc1	.	.	.	0.0	-10.8	.	.	.
COc1cc(C(=O)NNC(=S)NCc2ccco2)cc(OC)c1OC	0.0	100.0	99.0	0.0	8.8	.	.	.
COC(=O)CCCCCCCCC(O)C[N+]1(C)CCOCC1 (configuration not stated)	-47.0	27.0*[inhibitor]	22.0*[inhibitor]	1.0	-5.0	92.0	-5.0	96.0
O=C(CSc1nnc(Cn2cnc3ccccc32)o1)Nc1cccc2ccccc12	-15.0	19.0*[inhibitor]	13.0*[inhibitor]	0.0	0.6	99.0	4.0	104.0
CC1(C)Cc2c(C#N)c(NCCc3ccccc3)nc(-c3ccco3)c2CO1	0.0	100.0	100.0	2.0	5.2	.	.	.
